# Results filed as inconclusive are left out. Active and inactive are the calls of the source. Calls follow the shape of the dose curve; as a rule, active = well fitted cell-killing curve with a large enough effect; inconclusive = small, poorly fitted or top-dose-only effect; inactive = flat fitted curve, though single readings scatter.
# Assay: qHTS of pediatric cancer cell lines to identify multiple opportunities for drug repurposing: Primary screen for RD cells (AID 1347104); also: nearly all actives have a fitted effect of over 55% in size
# Details: RD rhabdomyosarcoma viability, CellTiter-Glo luminescence, 48 h; series mostly up to 46 µM; activity change, negative = cytotoxic: at the top concentration
# Excerpt: Drug repurposing or repositioning has been offered as a strategy for drug development in oncology programs. This approach has special potential for childhood cancers and other rare or orphan diseases, where the expected return on new drug development has been a disincentive to pharmaceuticals. […] In this project we exploit the poly-pharmacology of drugs to discover new indications via phenotypic screening of a panel of 19 well-characterized cell lines derived from solid tumors seen in children and adolescents. The goal is to identify approved drugs with previously unrecognized anticancer properties that has the potential to reveal new mechanisms and biological processes involved in carcinogenesis or drug resistance. We employed a titration-based paradigm (quantitative high-throughput screening or qHTS), where all compounds were tested at multiple concentrations for their effect on cell viability. Concentration-response curves (CRCs) were derived directly from the primary screen, and both potency and efficacy values were used to identify compounds with robust bioactivity profiles. We screened the NIH Chemical Genomics Center (NCGC) Pharmaceutical Collection (NPC) and Mechanism Interrogation Plate (MIPE) small molecule collections of approved and investigational compounds against these cell lines; and measured metabolically active cells after 48 hours of compound treatment as a proxy for cell viability. […] Assay Submitter: Nathalia J. Martinez, National Center for Advancing Translational Sciences, National Institutes of Health, Rockville, MD, USA; email: natalia.martinez@nih.gov Shen, M et al. Quantitative high-throughput phenotypic screening of pediatric cancer cell lines identifies multiple opportunities for drug repurposing. Oncotarget 2017 Dec 19;9(4):4758-4772. PMID 29435139.
# The cells were obtained from University of North Carolina (UNC), Pediatric Preclinical Testing Program (PPT), and Coriell Institute (CI). qHTS cell viability assay: Cells were assayed in growth media at a density of 500-1,000 cells/well. Five microliters of cells were dispensed into 1,536-well, white, solid-bottom, TC-treated plates (Greiner Bio One) using a multidrop dispenser and incubated at 37 degrees C, 5% CO2, under a humidified atmosphere for 5 hours. Twenty-three nanoliters of compounds and controls (neutral control DMSO or positive control bortezomib at final concentration of 2.3 µM) were subsequently transferred by Kalypsys pintool. For primary screens, the MIPE collection was tested at 11-point dilutions (final concentrations range from 0.78 nM to 46 µM) and the NPC collection at 8-point dilutions (final concentrations range from 0.59 nM to 46 µM). Compounds tested in follow-up screens were assayed at 11-point dilutions. Cells were incubated for 48 hours, followed by addition of 3 µL of CellTiter-Glo (Promega). After a 15 min incubation at room temperature, samples were analyzed for luminescence intensity using a ViewLux High-throughput CCD imager equipped with clear filters.
# Potency is read from the fitted curve at half-maximal effect.
SMILES,"activity change, negative = cytotoxic",Potency
O=C(O)COc1ccccc1,13.6% (inactive),–
N#C[C@H](O[C@@H]1O[C@H](CO[C@@H]2O[C@H](CO)[C@H](O)[C@H](O)[C@H]2O)[C@H](O)[C@H](O)[C@H]1O)c1ccccc1,–,33200 nM (active)
C[C@@H]1[C@H](O)[C@@H](C)C=CC=CCCC=CC=CC=CC=C[C@H](O[C@H]2O[C@@H](C)[C@H](O)[C@@H](N)[C@@H]2O)CC2O[C@](O)(C[C@@H](O)[C@H](O)CC[C@@H](O)C[C@@H](O)C[C@@H](O)CC(=O)O[C@H]1C)C[C@H](O)[C@H]2C(=O)O,-2.3% (inactive),–
O=C(O)c1cc(Oc2ccc(C(F)(F)F)cc2Cl)ccc1[N+](=O)[O-],14.3% (inactive),–
CC[C@H]1C=CC=CC[C@@H](C)[C@H](O)[C@@](C)(O)C(=O)[C@@H](C)[C@H](O)[C@@H](C)C(=O)[C@@H](C)[C@H](O)[C@@H](C)C=CC(=O)O[C@@H]2[C@@H](C)[C@H](CC1)O[C@]1(CC[C@H](C)[C@H](C[C@@H](C)O)O1)[C@H]2C,–,23500 nM (active)
COC1=CC(C)=C[C@@H](C)[C@@H](O)[C@@H](C)CC(C)=CC=C[C@H](OC)[C@H]([C@@H](C)[C@@H](O)[C@H](C)[C@@]2(O)C[C@@H](O)[C@H](C)[C@@H](C(C)C)O2)OC1=O,–,1 nM (active)
CC[C@@]1(O)C(=O)OCc2c1cc1n(c2=O)Cc2cc3ccccc3nc2-1,–,743 nM (active)
CCOC(=O)c1cncn1[C@H](C)c1ccccc1,6.69% (inactive),–
CCNC(=O)C[C@@H]1N=C(c2ccc(Cl)cc2)c2cc(OC)ccc2-n2c(C)nnc21,–,1180 nM (active)
CCC(=O)OC1CCC2C3CCC4=CC(=O)CC[C@@]4(C)C3CC[C@]12C (stereo not given in full),7.73% (inactive),–
CCC1(CCC(C)C)C(=O)NC(=O)NC1=O,1.97% [at 92.7 µM] (inactive),–
CN(C)[C@@H]1C(=O)C(C(N)=O)=C(O)[C@@]2(O)C(=O)C3=C(O)c4c(O)cccc4[C@@](C)(O)[C@H]3[C@H](O)[C@@H]12,4.9% (inactive),–
CC1=NN=C(c2ccc(N)cc2)c2cc3c(cc2C1)OCO3,8.26% (inactive),–
COC(=O)c1cncn1C(C)c1ccccc1 (stereo not given),-12.3% (inactive),–
CCOP(=O)(OCC)C(C)NC(=O)N(CCCl)N=O (stereo not given),16.3% (inactive),–
CN1[C@H]2CC(O)C[C@H]1[C@H]1O[C@H]12 (stereo not given in full),–,33200 nM (active)
O=C(Nc1ccccc1-c1ccc(Cl)cc1)c1cccnc1Cl,9.97% [at 92.7 µM] (inactive),–
C1CCC(NC2CCCCC2)CC1,9.89% (inactive),–
O=[N+]([O-])c1ccc([As](=O)(O)O)cc1,6.25% (inactive),–
O=C(Oc1ccc([N+](=O)[O-])cc1)N1CCC(C(O)(c2ccc3c(c2)OCO3)c2ccc3c(c2)OCO3)CC1,-14.4% (inactive),–

SMILES,"activity change, negative = cytotoxic",Potency
CSCC[C@@H](NC(=O)[C@@H](Cc1ccccc1)NC(=O)CNC(=O)CNC(=O)[C@@H](N)Cc1ccc(O)cc1)C(=O)O,12.4% (inactive),–
c1cc2c(cc1[C@H]1OC[C@H]3[C@H]1CO[C@H]3c1ccc3c(c1)OCO3)OCO2,12% (inactive),–
Cc1cc(O)ccc1Cl,7.18% (inactive),–
C[C@@H]1O[C@@H](O[C@@H]2C=C3CC[C@@H]4[C@@H](CC[C@]5(C)[C@H](c6ccc(=O)oc6)CC[C@@]45O)[C@@]3(C)CC2)[C@H](O)[C@H](O)[C@H]1O,–,7.4 nM (active)
COc1cccc2c1[C@]13CCN(CC4CC4)[C@H](C2)[C@]1(OC)CCC(=O)C3,14.5% (inactive),–
CC(C)(C)NC[C@H](O)c1ccc(O)cc1Cl,6.61% (inactive),–
CCOC(=O)Nc1ccc(NCc2ccc(F)cc2)cc1N,–,26400 nM (active)
Cc1ccccc1-n1c(Cn2cnc3c(N)ncnc32)nc2cccc(C)c2c1=O,–,2350 nM (active)
C[C@@H]1CC[C@@]2(OC1)O[C@H]1C[C@H]3[C@@H]4CC=C5C[C@@H](O[C@@H]6O[C@H](CO)[C@@H](O[C@@H]7O[C@@H](C)[C@H](O)[C@@H](O)[C@@H]7O)[C@H](O)[C@@H]6O[C@@H]6O[C@@H](C)[C@H](O)[C@@H](O)[C@@H]6O)CC[C@]5(C)[C@@H]4CC[C@]3(C)[C@@H]1[C@H]2C,–,5900 nM (active)
CC(=O)[O][Hg][c]1ccccc1,–,944 nM (active)
CC(C)Oc1cccc(NC(=O)c2ccccc2C(F)(F)F)c1,-5.1% [at 92.7 µM] (inactive),–
C[C@H]([C@H](O)CCC(C)(C)O)[C@H]1CC[C@@]2(O)C3=CC(=O)[C@@H]4C[C@@H](O)[C@@H](O)C[C@]4(C)[C@@H]3CC[C@]12C,3.56% (inactive),–
O=S(=O)(O)C(F)(F)C(F)(F)C(F)(F)C(F)(F)F,17.8% [at 92.7 µM] (inactive),–
C1=C2CCCN[C@H]2[C@@H]2C[C@H]1[C@@H]1CCCCN1C2,-13.1% (inactive),–
O=C(O)CNC(=O)c1c(O)c2ccccc2n(Cc2ccccc2)c1=O,-1.25% (inactive),–
C[C@]12CC[C@H]3[C@@H](CCC4=CC(=O)CC[C@@]43C)[C@H]1CC[C@H]2O,-7.54% (inactive),–
C=C1C[C@H]2[C@H]3CCC(=O)[C@@]3(C)CC[C@@H]2[C@@]2(C)C=CC(=O)C=C12,-18.6% (inactive),–
CCN1C[C@]2(OC(=O)c3ccccc3NC(C)=O)CC[C@H](OC)[C@@]34[C@H]5CC6[C@@H](OC)C[C@](O)(C(C[C@@H]23)[C@@H]14)[C@@]5(O)[C@@H]6OC,11% (inactive),–
O=S(=O)(c1ccc(Cl)cc1)c1ccc(Cl)cc1,-17.4% [at 92.7 µM] (inactive),–
C#C[C@]1(O)C=C[C@@H]2[C@@H]3CCC4=CC(=O)CC[C@@H]4[C@H]3CC[C@@]21CC,5.82% (inactive),–

# Reference: PubChem BioAssay (NCATS)
